Columns and labels:
Settings in all cases: concentration: 1 μM,replicates: in singlicate; n = 1
[1] = test system: FGFR1
[2] = test system: FGFR2
[3] = test system: FGFR3
[4] = test system: FGFR4
[5] = test system: FGR
[6] = test system: FLT1
[7] = test system: FLT3-autoinhibited
[8] = test system: FLT3
[9] = test system: FLT4
[10] = test system: FRK
[11] = test system: FYN
[12] = test system: GAK
[13] = test system: T1, GCN2(Kin.Dom.2,S808G)
T1 construct: gene EIF2AK4

[14] = test system: GRK1
[15] = test system: T2, GRK2
T2 construct: gene ADRBK1

[16] = test system: T3, GRK3
T3 construct: gene ADRBK2

[17] = test system: GRK4
[18] = test system: GRK7
[19] = test system: GSK3A
[20] = test system: GSK3B
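Also: KINOMEscan kinase panel screen.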

Cc1cc(C(=O)Nc2ccc(Oc3ccc4nc(NC(=O)C5CC5)cn4n3)cc2)nn1-c1ccccc1
%Inh [1]: 21% | %Inh [2]: 28% | %Inh [3]: 7% | %Inh [4]: 13% | %Inh [5]: 59% | %Inh [6]: 88% | %Inh [7]: 18% | %Inh [8]: 97.5% | %Inh [9]: 94% | %Inh [10]: 0% | %Inh [11]: 13% | %Inh [12]: 6% | %Inh [13]: 0% | %Inh [14]: 0% | %Inh [15]: 0% | %Inh [16]: 0% | %Inh [17]: 6% | %Inh [18]: 0% | %Inh [19]: 0% | %Inh [20]: 0%

Cl.Cl.NC[C@H](CC1CCCCC1)NC(=O)c1cc(Br)c(-c2ccnc3[nH]ccc23)s1 [GSK1581427]
%Inh [1]: 35% | %Inh [2]: 18% | %Inh [3]: 13% | %Inh [4]: 16% | %Inh [5]: 33% | %Inh [6]: 39% | %Inh [7]: 8% | %Inh [8]: 68% | %Inh [9]: 22% | %Inh [10]: 19% | %Inh [11]: 25% | %Inh [12]: 71% | %Inh [13]: 0% | %Inh [14]: 90.2% | %Inh [15]: 0% | %Inh [16]: 44% | %Inh [17]: 88% | %Inh [18]: 90% | %Inh [19]: 0% | %Inh [20]: 13%

O=C(NCCNc1ccnc(NCc2ccc(F)cc2)n1)c1cc2ccccc2s1 [GSK1379944]
%Inh [1]: 6% | %Inh [2]: 10% | %Inh [3]: 20% | %Inh [4]: 79% | %Inh [5]: 29% | %Inh [6]: 27% | %Inh [7]: 0% | %Inh [8]: 0% | %Inh [9]: 1% | %Inh [10]: 15% | %Inh [11]: 17% | %Inh [12]: 33% | %Inh [13]: 6% | %Inh [14]: 0% | %Inh [15]: 0% | %Inh [16]: 34% | %Inh [17]: 0% | %Inh [18]: 0% | %Inh [19]: 6% | %Inh [20]: 78%

C[C@@H](Oc1cc(-c2cnn(C3CCNCC3)c2)cnc1N)c1c(Cl)ccc(F)c1Cl
%Inh [1]: 22% | %Inh [2]: 0% | %Inh [3]: 24% | %Inh [4]: 0% | %Inh [5]: 46% | %Inh [6]: 28% | %Inh [7]: 31% | %Inh [8]: 40% | %Inh [9]: 4% | %Inh [10]: 36% | %Inh [11]: 15% | %Inh [12]: 2% | %Inh [13]: 0% | %Inh [14]: 15% | %Inh [15]: 16% | %Inh [16]: 0% | %Inh [17]: 10% | %Inh [18]: 0% | %Inh [19]: 68% | %Inh [20]: 36%

CCN(CC)CCCCNc1ncc2cc(-c3c(Cl)cccc3Cl)c(NC(=O)NC(C)(C)C)nc2n1
%Inh [1]: 98.6% | %Inh [2]: 96.4% | %Inh [3]: 95.5% | %Inh [4]: 28% | %Inh [5]: 90.3% | %Inh [6]: 99% | %Inh [7]: 24% | %Inh [8]: 98.1% | %Inh [9]: 83% | %Inh [10]: 96.2% | %Inh [11]: 87% | %Inh [12]: 42% | %Inh [13]: 53% | %Inh [14]: 12% | %Inh [15]: 22% | %Inh [16]: 28% | %Inh [17]: 7% | %Inh [18]: 0% | %Inh [19]: 0% | %Inh [20]: 26%

Cl.Cl.Nc1nc(-c2ccc3c(N)n[nH]c3c2)cc(N2CCCC(NC(=O)c3ccccc3)C2)n1 (stereo not shown) [GSK2286775]
%Inh [1]: 0% | %Inh [2]: 0% | %Inh [3]: 11% | %Inh [4]: 0% | %Inh [5]: 8% | %Inh [6]: 16% | %Inh [7]: 2% | %Inh [8]: 0% | %Inh [9]: 0% | %Inh [10]: 0% | %Inh [11]: 34% | %Inh [12]: 2% | %Inh [13]: 0% | %Inh [14]: 0% | %Inh [15]: 0% | %Inh [16]: 19% | %Inh [17]: 55% | %Inh [18]: 0% | %Inh [19]: 0% | %Inh [20]: 15%

Cl.Cl.NC[C@H](Cc1ccc(C(F)(F)F)cc1)NC(=O)c1cc(Br)c(-c2ccnc3[nH]ccc23)s1 [GSK1487252]
%Inh [1]: 14% | %Inh [2]: 17% | %Inh [3]: 24% | %Inh [4]: 57% | %Inh [5]: 31% | %Inh [6]: 62% | %Inh [7]: 23% | %Inh [8]: 63% | %Inh [9]: 54% | %Inh [10]: 15% | %Inh [11]: 15% | %Inh [12]: 0% | %Inh [13]: 4% | %Inh [14]: 93.7% | %Inh [15]: 35% | %Inh [16]: 75% | %Inh [17]: 8% | %Inh [18]: 95.3% | %Inh [19]: 0% | %Inh [20]: 18%

Cc1ccc2c(-c3ccncc3)c(-c3ccc(F)cc3)nn2c1.Cl [GW461484]
%Inh [1]: 14% | %Inh [2]: 12% | %Inh [3]: 4% | %Inh [4]: 4% | %Inh [5]: 0% | %Inh [6]: 5% | %Inh [7]: 0% | %Inh [8]: 37% | %Inh [9]: 0% | %Inh [10]: 20% | %Inh [11]: 26% | %Inh [12]: 84% | %Inh [13]: 28% | %Inh [14]: 0% | %Inh [15]: 0% | %Inh [16]: 0% | %Inh [17]: 0% | %Inh [18]: 66% | %Inh [19]: 26% | %Inh [20]: 16%

— paper PMC5540273 (PLoS ONE, 2017)
